# Source: PubChem
# Wnt bcat act: Wnt/beta-catenin pathway activation; Wnt/beta-catenin reporter cell assay, activator, plate reader; activation, % at 9.35 µM; actives 1.2% (n = 300,000); AID 743398; in the data active = activation above about 30%, passing the limit was not always enough;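 also: 0% = neutral control wells and 100% = positive control wells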
# esBAF inh: blocks esBAF chromatin remodeling in mouse ES cells | Bmi1-luciferase knock-in reporter, 24 h; 100% = twice the neutral-well signal | actives 2% (n = 350,000) | reporter increase, % at 12.5 µM; in the data active = activation above about 40%;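 also: 0% = median of the plate's neutral control wells and 100% = double that signal; a rise in the Bmi1 reporter signal indicates esBAF inhibition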
# MITF act: activators of MITF-driven TRPM1 promoter activity in SK-MEL-5 cells; actives 0.75% (n = 300,000); activation, % at 12.5 µM; SK-MEL-5 TRPM1-promoter luciferase, 24 h; % of positive control, neutral wells = 0; AID 588334;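 active = mean activation of at least 80% with every replicate also reaching 80%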;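 also: 0% = neutral control wells and 100% = parthenolide positive control wells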
# Vif imaging: inhibitors of HIV Vif | HEK293T cells, Vif self-association by quenched fluorescence, imaging, 24 h | inhibition, % at 7.49 µM | actives 0.35% (n = 340,000); in the data active = inhibition above about 50%, passing the limit was not always enough
# N-glyco inh: blocks N-linked glycosylation in D54 reporter cells; actives 0.23% (n = 360,000); AID 588692; reporter increase, % at 12.5 µM; D54 ERlucT glycosylation luciferase reporter, 24 h; percent of 100 nM tunicamycin response;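 active = mean luciferase reporter signal, scaled so untreated is 0 and the glycosylation-blocking control 100, at or above a set limit in every replicate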;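 also: luciferase carries N-glycosylation sites so blocking glycosylation raises the light; 0% = median of neutral control wells and 100% = median of 100 nM tunicamycin wells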
# PfHsp90 yeast 2: reduces growth (ATP signal) of yeast expressing P. falciparum Hsp90 | S. cerevisiae expressing PfHsp90, BacTiter-Glo ATP, 48 h; yeast lacking PDR1 and PDR3 efflux regulators | inhibition, % at 9.4 µM | actives 0.32% (n = 310,000) | AID 504621;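 active = every replicate shows inhibition above about 80%, whatever the replicate mean, limit read from the data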;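 also: 0% = DMSO neutral controls and 100% = 20 µM radicicol positive controls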
# * marks the source's active call; other numbers are inactive results; ? = inconclusive; . = no result shown. Compounds with a hit are over-represented: about 3% of the library has one in this group of screens.
SMILES,Wnt bcat act,esBAF inh,MITF act,Vif imaging,N-glyco inh,PfHsp90 yeast 2
Nc1ccn([C@@H]2O[C@H](CNCc3cnc(N4CCOCC4)nc3)[C@@H](O)[C@H]2O)c(=O)n1,-1,-1,.,-3,0,.
Cc1ccc(Cl)c(OCC(=O)Nc2ccc3c(c2)OCCO3)c1,.,86*,131*,-11,-4,.
O=[N+]([O-])c1ccccc1CSc1nnc2ccccn12,5,63*,34,6,0,-63
CCn1ncc(CN2CCCC(C(=O)Nc3cccc(-c4cc5ccccc5[nH]4)c3)C2)c1C (stereo not drawn),0,-7,-2,-2,-1,3
CCN(CC(=O)Nc1ccc(OC)cc1)C(=O)c1ccc2ccccc2c1,1,6,2,12,-2,.
c1ccc(COc2ccc3nocc3c2)cc1,32*,104*,117*,.,-6,-8
O=C(c1ccco1)N1CCN(C23CC4CC(CC(C4)C2)C3)CC1,2,-8,12,3,4,-9
Cc1cc(C)n(-c2nnc(NC34CC5CC(CC(C5)C3)C4)nn2)n1,.,58*,138*,-1,-4,-45
O=C(CN1CCN(c2ccccn2)CC1)Nc1ccccc1C(=O)Nc1ccccc1,-2,-3,4,.,-5,.
Cc1ccc(C(=O)OC(C)C(=O)Nc2ccc3c(c2)OCO3)c(O)c1 (stereo not drawn),-6,50*,17,21,5,-52
COc1ccc(NC(=O)c2cc(=O)c3ccccc3o2)cn1,.,2,26,8,-1,-5
COc1cccc(C(=O)Nc2ccc3c(c2)OC[C@@H](C)N(CCc2ccccc2)C[C@@H](C)[C@H](OC)CN(C)C3=O)c1,.,64*,.,.,.,.
Cc1cc(C2CC(=O)Nc3ccccc3S2)c(C)s1 (stereo not drawn),2,.,0,-7,-3,-1
COc1cc(/C=C/C(=O)O)cc(OC)c1,.,-2,-11,-4,2,-4
O=C(/C=C/c1ccccc1Cl)Nc1cccc(O)c1,54*,.,54,-13,-11,13
CC(C)c1ccc2[nH]c3c(c2c1)[C@@H]1CCN2C(=O)CCC[C@H](C3)[C@H]12,15,81*,58,-12,2,-77
CCN(CC)CCN=c1c(C)nc(C#N)c(N)n1O,4,-1,.,.,3,.
O=C(Nc1ccc(F)cc1F)NC1CC1,0,.,-6,-1,5,-13
CC(=O)Nc1nc(COc2ccccc2)cs1,.,10,73,6,-1,.
O=C(COC(=O)c1cc([N+](=O)[O-])ccc1N1CCOCC1)Nc1ccc(Cl)cn1,-2,21,15,?,0,-23
O=C(N/N=C/c1cccc([N+](=O)[O-])c1)c1ccc2c(c1)OCCO2,40*,44*,.,-1,-6,.
COc1ccc2c(-c3cc4ccc(OCc5ccc(F)cc5)cc4oc3=O)cc(=O)oc2c1,.,.,-26,2,37*,-18
NC(=O)c1ccccc1N/C=C/C(=O)c1ccc(F)cc1,54*,31,48,.,-10,6
CSc1ccccc1OCc1cc(C(=O)N(C)Cc2ccc(C)o2)no1,18,75*,99*,-6,1,-50
O=C(O)c1nn(-c2ccccc2)c(-c2ccccc2)c1C(=O)c1ccccc1,-6,-3,7,-6,3,-51
SMILES,Wnt bcat act,esBAF inh,MITF act,Vif imaging,N-glyco inh,PfHsp90 yeast 2
O=C(N/N=C/c1ccc(Br)s1)Nc1ccccc1,-2,51*,64,-6,3,-50
O=C(CN1C(=O)CCSc2ccccc21)NC1CCCCC1,-4,-4,-3,3,3,7
CCCNC(=O)Nc1nc2ccccc2s1,?,.,126*,1,-9,-36
CCCCC(=O)OCC(=O)c1cc(C)n(-c2c(C)n(C)n(-c3ccccc3)c2=O)c1C,-2,.,-2,50*,0,-12
O=[N+]([O-])c1ccc(N/N=C/c2cccnc2)cc1,4,34,22,12,3,-6
O=C(Nc1cc(SCCO)cc([N+](=O)[O-])c1)c1ccco1,.,.,1,-11,2,-22
Cc1ccc(-n2nnc(-c3nccs3)n2)cc1,-5,-73,-56,-5,-22,-19
COCCN(C[C@@H]1N[C@@H](CO)[C@@H]1c1ccc(-c2cccc(F)c2)cc1)C(C)=O,.,-4,.,.,.,.
